According to PubChem BioAssay (NCATS):
Inconclusive results are not listed. Activity calls are given as the source filed them. Calls follow the shape of the dose curve; as a rule, active = well fitted inhibition curve with a large enough effect; inconclusive = small, poorly fitted or top-dose-only effect; inactive = flat fitted curve, though single readings scatter.

Experiment: BET inhibitor-based combinations targeting novel dependencies in MECOM-rearranged (r) AML: AML-191 cell line (AID 2202236; also: nearly all actives have a fitted effect of over 35% in size)
Conditions: AML-191 viability, CellTiter-Glo luminescence, 48 h; series mostly up to 46 µM
Excerpt: Ecotropic viral insertion site 1 (EVI1) is located on chromosome 3q26.2 as part of the MECOM (MDS and EVI1 complex) locus. Under normal hematopoiesis, EVI1 is a regulator of hematopoietic stem cell maintenance and self-renewal and EVI1 levels decrease as the cells differentiate. In approximately 5-10% of de novo acute myeloid leukemia (AML) EVI1 is aberrantly expressed, including Chromosomal inv(3)(q21;q26.2) or t(3;3)(q21;q26.2) alterations (MECOM-r) that account for about 50% of AML with EVI1 overexpression 31. AMLs with high levels of EVI1 have a poor prognosis and an overall survival time averaging between 10-14 months. EVI1 overexpression confers resistance in leukemia cells, highlighting the need to develop new targeted therapies for EVI1 overexpressing AMLs.
Here, we performed an unbiased chemical drug screening by evaluating the single agent activity of a collection of 2,480 oncology-focused, approved and investigational drugs (NCATS Mechanism Interrogation Plates, MIPE v5.0) against a panel of seven AML cell lines. These included four MECOM-r cell-lines (AML-191, AML-194, UCSD-AML1 and HNT-34) and three non-MECOM-r AMLs (MV4-11, OCI-AML3 and SET-2). Exploiting the mechanistic redundancy built in the library, we identified target-level sensitivities in MECOM-r AML cells and relative activity as compared to other AML subtypes.
A collection of 2480 mechanistically annotated dugs (MIPE v5.0) was used to screen four 3q26.2 rearranged AML cell lines and three non-3q26.2 rearranged AML cell lines. This library purposely exploits redundancy by including multiple inhibitors of key onco-targets, while simultaneously encompassing mechanistic diversity, targeting more than 800 distinct mechanisms of action. Briefly, cells were seeded in 5 uL of growth media using a Multidrop Combi dispenser into 1536 well white polystyrene tissue culture treated plates (Corning) at a density of 500cells/well. For each cell-line, for each of the 2480 drugs in MIPE v5.0 library, an 11-point dose curve was generated via a 1536 pin-tool. Plates were incubated for 48 hr at standard incubator conditions, covered by a stainless steel gasketed lid to prevent evaporation. Cell viability was determined by luminescence based, Cell Titer Glo assay (Promega). In detail, 3 uL of Cell Titer Glo were added to each well and plates were incubated at room temperature for 15 min with a stainless-steel lid in place. Luminescence readings were taken using a Viewlux (PerkinElmer) with a 2 s exposure time per plate. Compound dose-response curves were normalized to DMSO and empty well controls on each plate. Quantitative drug activity data from dose-response curves was determined utilizing area Under the Curve (AUC) and Z-transformed AUC (Z-AUC, a mean-centering transformation applied to each individual cell-line screened).
Potency is read from the fitted curve at half-maximal effect.

| SMILES | Potency |
| --- | --- |
| CNC(=O)c1ccccc1Nc1nc(Nc2ccc3c(c2OC)CCC[C@@H](N2CCN(CCO)CC2)C3)ncc1Cl | inactive |
| Clc1ccccc1C(c1ccccc1)(c1ccccc1)n1ccnc1 | 23.5 µM (active) |
| COc1cc2c(Oc3ccc(NC(=O)C4(C(=O)Nc5ccc(F)cc5)CC4)cc3F)ccnc2cc1OCCCN1CCOCC1 | 0.662 µM (active) |
| CC#CCn1c(N2CCC[C@@H](N)C2)nc2c1c(=O)n(Cc1nc(C)c3ccccc3n1)c(=O)n2C | inactive |
| CS(=O)(=O)c1ccc(C2=C(c3ccccc3)C(=O)OC2)cc1 | inactive |
| CC(C)(N)C(=O)N[C@H](COCc1ccccc1)C(=O)N1CCC2(CC1)CN(S(C)(=O)=O)c1ccccc12 | 20.9 µM (active) |
| CC(C)(C)NCC(O)c1ccc(O)c(CO)c1 (stereo not given) | inactive |
| O=C1CCc2cc(OCCCCc3nnnn3C3CCCCC3)ccc2N1 | inactive |
| NS(=O)(=O)c1ccc(NC2=CC(=O)c3ccccc3C2=O)cc1 | 4.68 µM (active) |
| COCCOc1ccc(N2CCN(CCn3ncc4c3nc(N)n3nc(-c5ccco5)nc43)CC2)cc1 | inactive |
| COC(=O)Nc1nc2ccc(C(=O)c3cccs3)cc2[nH]1 | 0.0661 µM (active) |
| CC1c2ccccc2CN1NC(=O)c1ccc(Cl)c(S(N)(=O)=O)c1 (stereo not given) | inactive |
| Cc1cc(N2CCOCC2)cc2[nH]c(-c3c(NC[C@@H](O)c4cccc(Cl)c4)cc[nH]c3=O)nc12 | 0.59 µM (active) |
| CN(C)c1ccc2nc3ccc(=[N+](C)C)cc-3sc2c1 | 2.95 µM (active) |
| O=C1CCc2ccc(OCCCCN3CCN(c4cccc(Cl)c4Cl)CC3)cc2N1 | 23.5 µM (active) |
| O=C(Cc1cccc(OC(F)(F)F)c1)Nc1ccc(CCCCc2nnc(NC(=O)Cc3ccccn3)s2)nn1 | 0.118 µM (active) |
| Cc1cc(-c2cc(OC(=O)c3ccccc3)ccc2Cl)cc2nnc(Nc3ccc(OCCN4CCCC4)cc3)nc12 | inactive |
| O=Nc1c(-c2c(O)[nH]c3cc(Br)ccc23)[nH]c2ccccc12 | 14.8 µM (active) |
| CNC(=O)c1c(F)cccc1Nc1nc(Nc2cc3c(cc2OC)CCN3C(=O)CN(C)C)nc2[nH]ccc12 | 8.33 µM (active) |
| Cc1cccc(-c2[nH]c(CNc3ccccc3F)nc2-c2ccc3ncnn3c2)n1 | inactive |

| SMILES | Potency |
| --- | --- |
| CCOCC(O)COc1ccc(NC(=O)CC[S+](C)C)cc1 (stereo not given) | inactive |
| CN(C)CC/C=C1/c2ccccc2COc2ccc(CC(=O)O)cc21 | inactive |
| O=C(Nc1ccccc1Br)N[C@@H]1CCN(c2ccc(C(F)(F)F)cn2)C1 | inactive |
| CCc1cccc(CC)c1NC(=O)N1Cc2[nH]nc(NC(=O)c3ccc(N4CCN(C)CC4)cc3)c2C1 | 5.25 µM (active) |
| C[C@H]1C[C@@H]2[C@H]([C@@H](O)C[C@@]3(C)[C@H]2CC[C@]3(O)C(=O)CO)[C@@]2(C)C=CC(=O)C=C12 | 0.263 µM (active) |
| CNC(=O)c1ccc(Nc2ncc(C(F)(F)F)c(NCc3nccnc3N(C)S(C)(=O)=O)n2)cc1 | 2.95 µM (active) |
| Fc1cc(-c2cccc3ncc(-c4cnn(C5CCNCC5)c4)nc23)cc(F)c1CN1CCOCC1 | 10.5 µM (active) |
| COc1cccc2nc(-c3cccs3)nc(NN3C(=O)C=C(C)C3=O)c12 | 0.148 µM (active) |
| CC(=O)c1cnc2ccc(-c3cc(Cl)c(O)c(Cl)c3)nc2c1NC1CCC(CN(C)C)CC1 (stereo not given) | 0.0481 µM (active) |
| CC(=O)OC1C(C)OC(Oc2c(-c3ccc(O)cc3)oc3cc(O)cc(O)c3c2=O)C(O)C1OC(C)=O (stereo not given) | inactive |
| Cc1[nH]nc(C(F)(F)F)c1Cc1sc2c(c1C(=O)N1C[C@](C)(O)CO1)c(=O)n(C)c(=O)n2C(C)C | inactive |
| O=C(c1ccccc1)c1ccc2n1CCC2C(=O)O (stereo not given) | inactive |
| O=C1CN2Cc3c(ccc(Cl)c3Cl)N=C2N1 | inactive |
| O=C(O)c1ccc(-n2nc(-c3ccccc3O)nc2-c2ccccc2O)cc1 | 16.6 µM (active) |
| C[C@]12CC[C@H](O)CC1=CCC1C2CC[C@]2(C)C(n3cnc4ccccc43)=CCC12 (stereo not given in full) | 18.6 µM (active) |
| NCC(=O)Nc1ccc(-n2nc(C(F)(F)F)cc2-c2ccc3c(ccc4ccccc43)c2)cc1 | 16.6 µM (active) |
| CCOC(=O)C1=C(N)Oc2ccc(Br)cc2C1C(C#N)C(=O)OCC (stereo not given) | inactive |
| O=C(NC[C@H](O)CN1CCc2ccccc2C1)c1ccnc(NC2CCC2)c1 | inactive |
| COc1ccc(-c2cc3c(C)nc(N)nc3n(C3CCC(OCCO)CC3)c2=O)cn1 (stereo not given) | 0.296 µM (active) |
| Cn1cc(-c2ccc(S(=O)(=O)n3ccc(/C=C/C(=O)Nc4ccccc4N)c3)cc2)cn1 | 0.833 µM (active) |
